Test [1] in a line: Nuclear factor erythroid 2-related factor 2/antioxidant responsive element (Nrf2/ARE) small molecule agonists: qHTS cell viability counter screen in human keratinocytes (AID 1919968; active = well fitted curve in the direction sought with a large enough effect in the repeat runs; an effect the other way counts as inactive or inconclusive; also: nearly all actives have a fitted effect of over 55% in size; also: potency is read from the fitted curve at half-maximal effect). Summed up:
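KeratinoSens cells (HaCaT keratinocytes stably carrying an ARE-luciferase reporter) were seeded at 1,500 cells/well and rested 5 h at 37 C/5% CO2. They were then exposed to compounds in DMSO for 23 h. Viability was read by CellTiter-Fluor fluorescence after 1 h.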
For orientation: In qHTS, concentration-response curves come from the screen itself.

Test [2] in a line: Nuclear factor erythroid 2-related factor 2/antioxidant responsive element (Nrf2/ARE) small molecule agonists: luciferase reporter gene qHTS assay in human keratinocytes (AID 1919969). Also: nearly all actives have a fitted effect of over 35% in size.
The target of test [3] is Gonadotropin-releasing hormone receptor (Homo sapiens) (UniProt P30968). Description: Human gonadotropin-releasing hormone receptor (GnRHR) small molecule agonists, calcium flux assay in GnRHR-HEK293 cells (AID 1920063). Also: nearly all actives have a fitted effect of over 35% in size. An outline of the steps:
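HEK293 cells stably expressing human GnRHR were plated 18 h at 37 °C, loaded with calcium dye 1 h at 37 °C, then given compound in agonist mode; fluorescence (Ex/Em 480/540) read kinetically for 3 min at 1 s intervals.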
For orientation: Calcium flux is commonly read through the fluorescence of an indicator in the cells.

Test [4] concerns the target KiSS-1 receptor (Homo sapiens) (UniProt Q969F8). The test can be described thus: Human kisspeptin (KISS1R) small molecule agonists, calcium flux assay in KISS1R-HEK293 cells (AID 1920064; active = well fitted curve in the direction sought with a large enough effect in the repeat runs; an effect the other way counts as inactive or inconclusive). Summed up: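 HEK293 cells stably expressing human KISS1R were plated 18 h at 37 °C, loaded with calcium dye for 1 h at 37 °C, then given compound by pin tool. Fluorescence (Ex/Em 480/540) was read kinetically for 3 min.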

The nature of test [5]: G protein-coupled receptor (GPCR) small molecule agonists, calcium flux assay: HEK293 wild type cell line counter screen (AID 1920065). An outline of the steps:
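Cells were plated and cultured 18 h at 37 C/5% CO2, then loaded with calcium dye for 1 h at 37 C. Compounds in DMSO were pin-transferred in agonist mode, and fluorescence (Ex/Em 480/540) was read kinetically for 3 min at 1 s intervals.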

A short description of test [6]: p53 small molecule agonists, cell-based qHTS assay with human liver microsomes (AID 1963577). An outline of the steps: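 p53RE-bla cells, 4,000/well, compound added after 5 h, with human liver microsomes 0.5 mg/mL and NADPH 0.5 mg/mL final; 16 h at 37 C, then LiveBLAzer 2 h RT, fluorescence.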
The nature of test [7]: p53 small molecule agonists, cell-based qHTS assay with rat liver microsomes (AID 1963578). An outline of the steps:
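p53RE-bla cells, 4,000/well, pre-incubated 5 h, then given compounds plus rat liver microsomes (0.5 mg/mL final) and NADPH (0.5 mg/mL final). Incubation 16 h at 37 C; beta-lactamase reporter read by LiveBLAzer fluorescence after 2 h at room temperature.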

A short description of test [8]: p53 small molecule agonists, cell-based qHTS assay with human liver microsomes: qHTS cell viability counter screen (AID 1963579). Also: nearly all actives have a fitted effect of over 45% in size. Summed up:
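p53RE-bla cells, 4,000/well, dosed 5 hours after plating, with human liver microsomes (0.5 mg/mL final) plus NADPH (0.5 mg/mL final), 16 hours at 37 C. Viability read as CellTiter-Glo luminescence after 30 min at room temperature.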

Test [9] in a line: p53 small molecule agonists, cell-based qHTS assay with rat liver microsomes: qHTS cell viability counter screen (AID 1963580). Also: nearly all actives have a fitted effect of over 45% in size. Summed up:
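p53RE-bla HCT-116 cells (4,000/well) rested 5 h at 37 C, then given Tox21 compounds in DMSO with rat liver microsomes (0.5 mg/mL final) plus NADPH (0.5 mg/mL final) for 16 h at 37 C. Viability read by CellTiter-Glo luminescence after 30 min at room temperature.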

Test [10] in a line: p53 small molecule agonists, cell-based qHTS assay: qHTS cell viability counter screen (AID 1963581). Also: nearly all actives have a fitted effect of over 45% in size. An outline of the steps:
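p53RE-bla HCT-116 cells were exposed to compounds for 16 h at 37 C; after the beta-lactamase FRET read in the same wells, CellTiter-Glo was added and luminescence (intracellular ATP) read after 30 min at room temperature.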

The nature of test [11]: p53 small molecule agonists, cell-based qHTS assay (AID 1963582; active = well fitted activation curve with a large enough effect in the signal ratio in the repeat runs, not every such curve was filed as active; the % refers to the signal ratio). Summed up:
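p53RE-bla beta-lactamase reporter cells rested 5 h at 37 C/5% CO2, then received compounds in DMSO by pin transfer and were incubated 16 h at 37 C. LiveBLAzer B/G FRET substrate was loaded for 2 h at room temperature before fluorescence reading.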

The target in test [12] is 5-hydroxytryptamine receptor 2A (Homo sapiens) (UniProt P28223). The test can be described thus: 5-hydroxytryptamine receptor 2A (HTR2A) small molecule antagonists, cell-based qHTS assay (AID 1963586). Also: nearly all actives have a fitted effect of over 45% in size. Summed up: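 Antagonist-mode intracellular calcium assay: DOI (4 nM) added after 5 min compound pre-incubation at room temperature to dye-loaded HTR2A-CHO cells. Fluorescence followed for 3 min, sampled every second.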
5-hydroxytryptamine receptor 2A (Homo sapiens), sequence (P28223 whole entry, looked up): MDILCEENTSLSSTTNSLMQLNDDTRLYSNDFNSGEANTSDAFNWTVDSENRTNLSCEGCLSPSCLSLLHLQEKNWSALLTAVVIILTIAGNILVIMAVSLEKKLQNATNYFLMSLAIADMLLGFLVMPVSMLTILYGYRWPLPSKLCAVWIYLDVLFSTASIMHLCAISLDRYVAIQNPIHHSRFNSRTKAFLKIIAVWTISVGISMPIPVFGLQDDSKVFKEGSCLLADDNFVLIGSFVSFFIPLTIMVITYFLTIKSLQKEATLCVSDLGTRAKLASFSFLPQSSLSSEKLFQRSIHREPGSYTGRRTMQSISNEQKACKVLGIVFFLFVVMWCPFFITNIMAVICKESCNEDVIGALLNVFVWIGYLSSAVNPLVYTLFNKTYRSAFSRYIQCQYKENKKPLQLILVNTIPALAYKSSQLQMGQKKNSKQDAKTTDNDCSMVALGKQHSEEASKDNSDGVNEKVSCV

Test [13] has the same target. The test can be described thus: 5-hydroxytryptamine receptor 2A (HTR2A) small molecule agonists, cell-based qHTS assay (AID 1963587). Also: nearly all actives have a fitted effect of over 30% in size. An outline of the steps: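 HTR2A-CHO cells, plated 18 h at 37 C/5% CO2, dye-loaded 1 h at 37 C; compounds in DMSO added by pin tool (agonist mode). Intracellular calcium flux read as kinetic fluorescence on FDSS over 2 min at 1 s intervals.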

Test [14] has as its target Muscarinic acetylcholine receptor M1 (Homo sapiens) (UniProt P11229). Description: Cholinergic receptor muscarinic 1 (CHRM1) small molecule antagonists, cell-based qHTS assay (AID 1963588). Also: nearly all actives have a fitted effect of over 40% in size. Summed up:
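CHRM1-CHO calcium-flux assay, antagonist mode. Cells were seeded 18 h, dye-loaded 1 h at 37 C and given compound for 5 min at RT, then acetylcholine was added at 50nM. FDSS fluorescence was read 3 min; 15 concentrations, three runs.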

The target is the same in test [15]. Description: Cholinergic receptor muscarinic 1 (CHRM1) small molecule agonists, cell-based qHTS assay (AID 1963589). Also: nearly all actives have a fitted effect of over 35% in size. An outline of the steps:
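CHO cells stably expressing human CHRM1, seeded 18 h at 37 C/5% CO2, dye-loaded 1 h at 37 C, then given compound in agonist mode; intracellular calcium fluorescence read kinetically at 1 s intervals. Fifteen concentrations, three independent runs.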

Test [16] is described as follows: cAMP Responsive Elements (CRE) small molecule agonists, cell-based qHTS assay (AID 1963590). An outline of the steps:
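CRE-bla HEK 293T cells in DMEM with 10% dialyzed FBS, NEAA, pyruvate and 25 mM HEPES were plated 18 h at 37 C/5% CO2, then exposed to compounds in DMSO for 3 h before LiveBLAzer B/G FRET substrate addition.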

Test [17] is described as follows: cAMP Responsive Elements (CRE) small molecule antagonists, cell-based qHTS assay (AID 1963591; active = well fitted inhibition curve with a large enough effect in the signal ratio in the repeat runs, not every such curve was filed as active; the % refers to the signal ratio). An outline of the steps: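 CRE-bla HEK293T cells were plated 18 h at 37 °C/5% CO2, pinned with compound in DMSO, then stimulated with NKH477 at 0.25 uM final for 3 h. LiveBLAzer B/G FRET substrate was added and plates incubated 2 h at room temperature.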
For test [18], the target named is Beta-2 adrenergic receptor (Homo sapiens) (UniProt P07550). The test can be described thus: Adrenergic beta2 receptor (ADRB2) small molecule antagonists, cell-based qHTS assay (AID 1963592). Also: series mostly up to about 92 µM; nearly all actives have a fitted effect of over 50% in size. Summed up: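 Cells (CHO, stable ADRB2 overexpression) incubated 18-20hr at 37C; compounds added from DMSO; agonist mix (1nM isoproterenol, 100uM IBMX, 25uM Ro-20-1724) added; 0.5hr RT; d2-cAMP and anti-cAMP-cryptate added; 1hr RT; 665/615 nm read.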
Beta-2 adrenergic receptor (Homo sapiens), sequence (P07550 whole entry, looked up): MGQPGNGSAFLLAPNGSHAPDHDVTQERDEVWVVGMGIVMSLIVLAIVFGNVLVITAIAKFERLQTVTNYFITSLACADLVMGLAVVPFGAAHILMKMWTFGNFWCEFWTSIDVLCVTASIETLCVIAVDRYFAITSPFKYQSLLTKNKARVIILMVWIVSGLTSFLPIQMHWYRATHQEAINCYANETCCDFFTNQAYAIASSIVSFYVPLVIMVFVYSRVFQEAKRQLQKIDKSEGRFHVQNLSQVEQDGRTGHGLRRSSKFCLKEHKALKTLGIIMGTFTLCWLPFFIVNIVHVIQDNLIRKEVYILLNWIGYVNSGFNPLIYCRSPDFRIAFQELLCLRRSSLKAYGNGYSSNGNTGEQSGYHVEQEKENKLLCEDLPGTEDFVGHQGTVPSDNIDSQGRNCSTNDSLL

In test [19] the target is D(2) dopamine receptor (Homo sapiens) (UniProt P14416). The test can be described thus: Dopamine D2 receptor (DRD2) small molecule agonists, cell-based qHTS assay (AID 1963594). Also: nearly all actives have a fitted effect of over 35% in size. Summed up:
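HEK293 cells stably expressing DRD2 were cultured 24 h at 37 C, then given Ro20-1724 (0.1 mM final) and compounds for 10 min at room temperature. NKH477 (200nM) was then added for 30 min. cAMP was read by HTRF.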

Test [20] has the same target. Description: Dopamine D2 receptor (DRD2) small molecule antagonists, cell-based qHTS assay (AID 1963595; active = well fitted inhibition curve with a large enough effect in the signal ratio in the repeat runs, with a control signal flat; the % refers to the signal ratio). Summed up: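 HEK293 cells stably expressing DRD2, preincubated with 0.1 mM Ro20-1724 and compounds 10 min, were stimulated with 200 nM NKH477 plus 12 nM quinpirole for 30 min at room temperature; cAMP measured by HTRF (665/620 nm).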

The values below come from PubChem BioAssay (Tox21).

Values joined by “and” are separate entries in the source; they are usually repeats but may differ in a detail not shown here. Identical values can stand only once. Records with an inconclusive call do not appear. Active and inactive are the calls of the source. Unless noted, calls follow the shape of the full dose curve.

D(2) dopamine receptor (Homo sapiens), sequence (P14416 whole entry, looked up): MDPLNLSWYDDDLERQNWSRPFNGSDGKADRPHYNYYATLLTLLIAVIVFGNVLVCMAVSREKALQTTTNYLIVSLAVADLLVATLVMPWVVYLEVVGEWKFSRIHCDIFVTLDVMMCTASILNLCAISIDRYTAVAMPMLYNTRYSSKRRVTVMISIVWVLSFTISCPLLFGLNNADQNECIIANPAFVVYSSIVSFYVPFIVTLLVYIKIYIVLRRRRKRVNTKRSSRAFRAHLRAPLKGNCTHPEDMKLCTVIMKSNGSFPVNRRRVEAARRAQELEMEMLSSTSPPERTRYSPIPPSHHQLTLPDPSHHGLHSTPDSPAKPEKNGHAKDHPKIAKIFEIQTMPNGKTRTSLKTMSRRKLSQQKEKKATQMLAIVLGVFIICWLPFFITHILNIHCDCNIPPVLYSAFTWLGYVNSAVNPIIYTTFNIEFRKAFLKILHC
Muscarinic acetylcholine receptor M1 (Homo sapiens), sequence (P11229 whole entry, looked up): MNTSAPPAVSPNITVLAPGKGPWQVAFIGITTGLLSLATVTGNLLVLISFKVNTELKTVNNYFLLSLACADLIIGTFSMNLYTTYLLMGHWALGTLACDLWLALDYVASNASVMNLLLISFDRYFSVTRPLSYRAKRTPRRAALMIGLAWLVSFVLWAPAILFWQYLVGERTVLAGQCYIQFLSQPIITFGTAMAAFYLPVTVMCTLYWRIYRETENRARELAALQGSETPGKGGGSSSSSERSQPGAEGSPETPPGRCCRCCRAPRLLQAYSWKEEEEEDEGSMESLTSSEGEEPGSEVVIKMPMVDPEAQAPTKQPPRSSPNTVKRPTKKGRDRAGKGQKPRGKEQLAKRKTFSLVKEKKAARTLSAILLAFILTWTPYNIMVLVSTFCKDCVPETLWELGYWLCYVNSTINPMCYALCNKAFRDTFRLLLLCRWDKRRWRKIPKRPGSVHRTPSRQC
Gonadotropin-releasing hormone receptor (Homo sapiens), sequence (P30968 whole entry, looked up): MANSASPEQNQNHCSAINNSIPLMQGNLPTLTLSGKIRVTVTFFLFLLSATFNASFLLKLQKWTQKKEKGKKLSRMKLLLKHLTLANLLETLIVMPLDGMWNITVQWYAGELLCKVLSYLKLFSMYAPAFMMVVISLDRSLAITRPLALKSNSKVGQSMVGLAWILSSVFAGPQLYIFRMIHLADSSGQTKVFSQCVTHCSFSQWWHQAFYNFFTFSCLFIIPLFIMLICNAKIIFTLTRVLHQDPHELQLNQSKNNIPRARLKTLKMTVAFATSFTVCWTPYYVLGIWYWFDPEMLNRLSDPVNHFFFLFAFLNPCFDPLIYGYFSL
KiSS-1 receptor (Homo sapiens), sequence (Q969F8 whole entry, looked up): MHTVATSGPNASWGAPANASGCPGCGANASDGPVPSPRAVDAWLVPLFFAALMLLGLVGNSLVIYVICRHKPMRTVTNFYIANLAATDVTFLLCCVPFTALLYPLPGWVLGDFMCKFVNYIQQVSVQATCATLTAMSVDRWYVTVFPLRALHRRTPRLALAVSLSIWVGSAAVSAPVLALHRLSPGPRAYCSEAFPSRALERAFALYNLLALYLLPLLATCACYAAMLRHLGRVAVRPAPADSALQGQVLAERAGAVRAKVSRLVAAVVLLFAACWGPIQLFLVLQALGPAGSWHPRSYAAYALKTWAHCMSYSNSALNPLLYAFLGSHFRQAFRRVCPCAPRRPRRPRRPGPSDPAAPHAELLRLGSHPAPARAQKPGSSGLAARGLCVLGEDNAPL

With `O=C(O)c1[nH]n(-c2ccc(S(=O)(=O)O)cc2)c(=O)c1N=Nc1ccc(S(=O)(=O)O)cc1`, the Potency in [1] is 24.4 µM (active) and 45.4 µM (active). The Potency entry in [2], in [3], in [4], in test [5], in test [6] and in [7] was “inactive” in each case. Moreover, the Potency entry in [8], in [9], in test [10], in test [11], in [12] and in test [13] was “inactive” each time. Besides, the Potency result in test [14], in test [15], in test [16], in [17], in test [18] and in test [19] was “inactive” each time.
As to `O=C1CCCCCCCCCCCN1`, the Potency entry in test [1], in test [2], in test [3], in test [4], in test [5] and in [6] was “inactive” each time. The Potency entry in [7], in [8], in test [9], in test [10], in [11] and in [12] was “inactive” in each case. In addition, the Potency result in test [13], in [14], in test [15], in test [16], in test [17] and in [18] was “inactive” throughout. In addition, the Potency entry in test [19] and in [20] was “inactive” throughout.
For `Cc1ccccc1Cl`, the Potency result in test [1], in test [2], in test [3], in test [4], in test [5] and in test [6] was “inactive” in each case. Further, the Potency result in test [7], in test [8], in [9], in test [10], in test [11] and in [12] was “inactive” each time. Further, the Potency result in test [13], in [14], in test [15], in test [16], in test [17] and in test [18] was “inactive” each time. For the same compound, the Potency entry in [19] and in [20] was “inactive” each time.
`C[Si](C)(C)N[Si](C)(C)C`: the Potency entry in test [1], in [2], in test [3], in test [4], in test [5] and in [6] was “inactive” each time. The Potency result in [7], in test [8], in [9], in [10], in test [11] and in test [12] was “inactive” each time. Also, the Potency result in test [13], in test [14], in test [15], in [16], in [17] and in test [18] was “inactive” each time. The Potency entry in test [19] and in test [20] was “inactive” each time.
With `Cc1cccc(O)c1C`, the Potency entry in test [1], in test [2], in test [3], in [4], in test [5] and in [6] was “inactive” in each case. Moreover, the Potency entry in test [7], in test [8], in [9], in test [10], in test [11] and in [12] was “inactive” in each case. Besides, the Potency entry in test [13], in test [14], in [15], in [16], in test [17] and in test [18] was “inactive” in each case. Further, the Potency result in test [19] and in test [20] was “inactive” each time.
Take `c1ccc2[nH]cnc2c1`: the Potency entry in test [1], in test [2], in test [3], in [4], in [5] and in test [6] was “inactive” each time. The Potency result in test [7], in test [8], in test [9], in test [10], in [11] and in test [12] was “inactive” throughout. The Potency entry in test [13], in [14], in test [15], in test [16], in [17] and in [18] was “inactive” each time. For the same compound, the Potency result in test [19] and in test [20] was “inactive” in each case.
`O=S1(=O)CCCO1`: the Potency result in test [1], in test [2], in test [3], in test [4], in test [5] and in test [6] was “inactive” in each case. For the same compound, the Potency result in [7], in test [8], in test [9], in test [10], in test [11] and in test [12] was “inactive” in each case. In addition, the Potency entry in test [13], in test [14], in test [15], in test [16], in test [17] and in test [18] was “inactive” throughout. Further, the Potency entry in test [19] and in [20] was “inactive” throughout.
